This is one part of a sample in which the strongest signals are shown more often than they occur.

We go through one molecule from the supplement of paper PMC8728848.

Assay in all cases: glycan array binding signal (z-score within array); higher = stronger binding
Conditions in all cases: glycan notation: IUPAC condensed, linker removed

Assay [1] deals with GlcNAc(b1-2)[GlcNAc(b1-4)]Man(a1-3)[GlcNAc(b1-4)][GlcNAc(b1-2)Man(a1-6)]Man(b1-4)GlcNAc(b1-4)GlcNAc. In outline: (§1)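 The binding signal is a Z-score computed within each array. Data were drawn from 3228 arrays in the Consortium for Functional Glycomics database, restricted to those with a known protein sequence. Scores were averaged over arrays of the same protein sequence at different concentrations or buffers, and over linkers, and negative values can be taken as non-binding.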

In assay [2] the target is GlcNAc(b1-3)Gal(b1-4)GlcNAc(b1-2)Man(a1-3)[GlcNAc(b1-3)Gal(b1-4)GlcNAc(b1-2)Man(a1-6)]Man(b1-4)GlcNAc(b1-4)[Fuc(a1-6)]GlcNAc. Put shortly:
as §1

Assay [3] concerns the target GlcNAc(b1-3)Gal(b1-4)GlcNAc(b1-2)[GlcNAc(b1-3)Gal(b1-4)GlcNAc(b1-6)]Man(a1-6)[GlcNAc(b1-3)Gal(b1-4)GlcNAc(b1-2)Man(a1-3)]Man(b1-4)GlcNAc(b1-4)GlcNAc. In outline:
as §1

Assay [4] concerns the target GlcNAc(b1-3)Gal(b1-4)GlcNAc(b1-3)Gal(b1-4)GlcNAc(b1-2)Man(a1-3)[GlcNAc(b1-3)Gal(b1-4)GlcNAc(b1-3)Gal(b1-4)GlcNAc(b1-2)Man(a1-6)]Man(b1-4)GlcNAc(b1-4)GlcNAc. In outline: as §1
Assay [5] has as its target GlcNAc(b1-3)Gal(b1-4)GlcNAc(b1-3)Gal(b1-4)GlcNAc(b1-2)Man(a1-3)[GlcNAc(b1-3)Gal(b1-4)GlcNAc(b1-3)Gal(b1-4)GlcNAc(b1-2)Man(a1-6)]Man(b1-4)GlcNAc(b1-4)[Fuc(a1-6)]GlcNAc. Put shortly:
as §1

For assay [6], the target named is GlcNAc(b1-3)Gal(b1-4)GlcNAc(b1-3)Gal(b1-4)GlcNAc(b1-3)Gal(b1-4)GlcNAc(b1-2)Man(a1-3)[GlcNAc(b1-3)Gal(b1-4)GlcNAc(b1-3)Gal(b1-4)GlcNAc(b1-3)Gal(b1-4)GlcNAc(b1-2)Man(a1-6)]Man(b1-4)GlcNAc(b1-4)[Fuc(a1-6)]GlcNAc. Put shortly:
as §1

Assay [7] addresses GlcNAc(b1-4)GlcNAc(b1-4)GlcNAc. Put shortly: as §1
Assay [8] addresses Man(a1-2)Man(a1-6)[Man(a1-3)]Man(a1-6)[Man(a1-2)Man(a1-2)Man(a1-3)]Man. Put shortly:
as §1

Assay [9] addresses Man(a1-3)[Man(a1-6)]Man(a1-6)[Man(a1-3)]Man. In outline: as §1
For assay [10], the target named is Neu5Ac(a2-3)Gal(b1-3)GlcNAc(b1-3)Gal(b1-4)GlcNAc. In outline: as §1
The target in assay [11] is Neu5Ac(a2-3)Gal(b1-3)GlcNAc6S. In outline: as §1
Assay [12] deals with Neu5Ac(a2-3)Gal(b1-4)GlcNAc(b1-2)Man(a1-3)[Neu5Ac(a2-3)Gal(b1-4)GlcNAc(b1-2)Man(a1-6)]Man(b1-4)GlcNAc(b1-4)GlcNAc. Put shortly: as §1
Assay [13] has as its target Neu5Ac(a2-3)Gal(b1-4)GlcNAc(b1-3)Gal(b1-4)GlcNAc(b1-3)GalNAc. In outline: as §1
The target in assay [14] is Neu5Ac(a2-3)Gal(b1-4)GlcNAc(b1-3)GalNAc. Put shortly:
as §1

Assay [15] deals with Neu5Ac(a2-3)Gal(b1-4)GlcNAc(b1-6)[Gal(b1-3)]GalNAc. Put shortly: as §1
The target in assay [16] is Neu5Ac(a2-6)Gal(b1-4)GlcNAc(b1-2)Man(a1-6)[Gal(b1-4)GlcNAc(b1-2)Man(a1-3)]Man(b1-4)GlcNAc(b1-4)GlcNAc. In outline: as §1
Assay [17] concerns the target Neu5Ac(a2-6)Gal(b1-4)GlcNAc(b1-2)Man(a1-6)[GlcNAc(b1-2)Man(a1-3)]Man(b1-4)GlcNAc(b1-4)GlcNAc. Put shortly:
as §1

Assay [18] concerns the target Neu5Ac(a2-8)Neu5Ac(a2-3)Gal(b1-3)GalNAc(b1-4)[Neu5Ac(a2-3)]Gal(b1-4)Glc. Put shortly: as §1
For assay [19], the target named is Neu5Ac(a2-8)Neu5Ac(a2-3)Gal(b1-4)Glc. Put shortly:
as §1

In assay [20] the target is Neu5Ac(a2-8)Neu5Ac(a2-8)Neu5Ac(a2-3)[Gal(b1-3)GalNAc(b1-4)]Gal(b1-4)Glc. Put shortly:
as §1

The target in assay [21] is Neu5Ac(a2-8)Neu5Ac(a2-8)Neu5Ac(a2-3)[GalNAc(b1-4)]Gal(b1-4)Glc. Put shortly:
as §1

For assay [22], the target named is Neu5Gc(a2-3)Gal(b1-3)GlcNAc. In outline:
as §1

The target in assay [23] is Neu5Gc(a2-8)Neu5Ac(a2-3)Gal(b1-4)GlcNAc. Put shortly: as §1

B1: Lb MiSSP8 (Laccaria bicolor) (protein)
chain: MYFHTLFACATLMLITTAHASPTVINSLDSRKADLNGDVEARHAADWRRDSDWRRDSDWRRDSDWRRDSD
With B1, the “glycan array binding signal (z-score)” value in assay [1] is -0.64; in assay [2] it was 2.31; in [3] it was 0.54; in assay [4], 2.57; in [5], 2.43; in [6] it was 2.57. The “glycan array binding signal (z-score)” value in assay [7] is 0.319; in [8], -0.578; in assay [9], 2.36; in [10] it was -0.868; in assay [11], -0.226; in assay [12], -0.578. Also, the “glycan array binding signal (z-score)” value was -0.343 in assay [13]; -0.122 in assay [14]; 3.01 in assay [15]; -0.606 in assay [16]; -0.668 in assay [17]; -0.336 in [18]. Besides, the “glycan array binding signal (z-score)” value in assay [19] was -0.744; in assay [20], 1.08; in assay [21] it was -0.82; in assay [22], -0.571; in assay [23], -0.958.
